Source: PubChem BioAssay (National Center for Advancing Translational Sciences (NCATS))
D2 ag-1: agonists of human D2 dopamine receptor | P14416 | AID 485358 | 0.53% of 340,000 active | HEK293 T-REx D2 cells, calcium flux agonist mode | activation, % at 2 µM;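 active means activation over 3 SD above normal in the single-dose calcium agonist read, cut at about 30% in these data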; further: 0% is about no effect
Target sequence (P14416 whole entry, looked up): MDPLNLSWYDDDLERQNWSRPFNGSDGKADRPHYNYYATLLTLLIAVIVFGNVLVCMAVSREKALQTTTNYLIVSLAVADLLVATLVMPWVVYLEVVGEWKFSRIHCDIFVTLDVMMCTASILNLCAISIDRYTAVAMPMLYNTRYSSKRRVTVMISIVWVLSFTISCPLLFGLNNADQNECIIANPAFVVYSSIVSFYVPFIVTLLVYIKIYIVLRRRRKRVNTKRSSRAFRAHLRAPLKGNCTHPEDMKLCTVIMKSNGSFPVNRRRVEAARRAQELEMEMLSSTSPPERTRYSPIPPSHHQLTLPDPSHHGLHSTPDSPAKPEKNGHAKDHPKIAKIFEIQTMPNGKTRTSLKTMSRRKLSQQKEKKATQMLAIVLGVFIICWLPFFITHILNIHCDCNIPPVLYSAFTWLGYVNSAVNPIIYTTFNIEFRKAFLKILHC
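In this primary screen, compounds producing a positive calcium signal within 180 s of addition to tetracycline-induced, force-coupled HEK293 Trex D2 cells are flagged; cells are dye-loaded with a no-wash calcium kit beforehand.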
D2 PAM-1: potentiates the human D2 dopamine receptor allosterically. P14416. DiscoveRx D2 beta-arrestin cells, luminescence, 90 min; 100% = 57 uM dopamine signal. potentiation, % (concentration not given with the values). 0.23% of 360,000 active; in the data active means potentiation above about 50%
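PathHunter D2 cells, attached overnight at 37 deg C, received compound in DMSO plus dopamine at EC20 (50 nM final) for 90 min at 37 deg C. Beta-arrestin recruitment was read as luminescence after 1 h with detection reagent at ambient temperature.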
D2 ag-2: agonists of human D2 dopamine receptor (beta-arrestin) | P14416 | DiscoveRx PathHunter D2 beta-arrestin, luminescence, 90 min; 100% = 57 uM dopamine signal | activation, % (concentration not given with the values) | 0.084% of 360,000 active; in the data active means activation above about 40%
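DiscoveRx PathHunter D2 beta-arrestin cells (2,100/well) attached overnight, then compound-stimulated 90 min at 37 C in HBSS/10 mM HEPES/0.1% Tween-20 buffer; beta-galactosidase complementation read by luminescence after 1 h at ambient temperature. Dopamine 57 uM final (EC100) as control.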
D2 antagonist: antagonizes the human D2 dopamine receptor. 2% of 340,000 active. inhibition, % at 10 µM. HEK293 TREx D2 cells, calcium flux, dopamine EC80; in the data active means inhibition above about 30%; inactive means below that, where a call was filed; further: 0% is about no effect
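Dopamine at EC80 is the agonist stimulus; test compounds precede it by 180 s. Calcium flux read kinetically in a force-coupled, inducible HEK293 T-REx D2 cell line.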
D2 PAM-2: positively modulates the human D2 dopamine receptor allosterically; P14416; HEK293 T-REx D2, calcium flux, EC20 dopamine potentiation; potentiation, % at 10 µM; 0.34% of 340,000 active;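 active means potentiation over 3 SD above the plate norm, cut at about 30% in these data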; further: 0% is about no effect
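Primary screen. Calcium kinetics in induced HEK293 T-REx D2 cells: compound pre-addition 180 s, EC20 dopamine, 180 s more.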
LDHA inh: inhibitors of human lactate dehydrogenase A; activity change, % (values are at about 110 or 230 µM); 0.15% of 480,000 active; purified LDHA, NADH/diaphorase-resazurin fluorescence; hits give low values; P00338; AID 1347041; in the data active means activity change below about -30%;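 further: plate controls were DMSO wells for no effect and wells without enzyme for full effect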
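LDH5 2 nM; NADH 0.06 mM, pyruvate 0.2 mM; 200 mM Tris pH 7.4, EDTA, Tween-20; 5 min RT. Detection: diaphorase 0.133 mg/mL + resazurin 37 µM, fluorescence ex540/em590 at 0 and 20 min; normalized to enzyme-free and DMSO wells.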
The depositor's hits bear a star; ? = inconclusive; nt = not tested or not shown; ! = not active in a repeat. A selection: hits, their analogues and other compounds. The true share with any hit is near 2.1%.

SMILES	D2 ag-1	D2 PAM-1	D2 ag-2	D2 antagonist	D2 PAM-2	LDHA inh
Cc1ccccc1NC(=O)Cc1nc(COC(=O)CNS(=O)(=O)c2cccc(Br)c2)cs1	0	-5	-1	35*	-8	-2
O=C(CSc1cccc(C(F)(F)F)c1)Nc1ccc(Cl)cc1Cl	0	9	1	49*	-9	2
CC1=CC(C)(C)Nc2ccc(OC(=O)CCN3C(=O)c4ccccc4C3=O)cc21	-1	131*	?	-1	1	4
COc1ccc(S(=O)(=O)Nc2cc(OC(F)F)c(OC)cc2C(=O)O)cc1Br	nt	nt	nt	nt	nt	-1
CCOC(=O)C1=C(CN2CCN(C(=O)c3ccco3)CC2)NC(=O)NC1c1ccc(C)cc1 (stereo not drawn)	2	-12	2	37*	1	1
COC(=O)c1cc(-c2ccc(F)cc2)nc2onc(-c3ccccc3)c12	nt	nt	nt	nt	nt	15
Cn1c(=O)c2c(nc(NCc3ccco3)n2C)n(C)c1=O	-1	0	-1	0	25	2
CCOC(=O)c1c(C(=O)OCC)c(C)n(CCc2ccc(OC)c(OC)c2)c1C	-3	28	2	33*	0	0
Cc1ccc(S(=O)(=O)N(C)C)cc1NC(=S)N1CCCCC1CO (stereo not drawn)	0	-9	-3	39*	-18	0
Cc1ccc(OCCCNCCO)c(Br)c1	1	-29	0	39*	-14	-3
CCOC(=O)C1CCCN(C(=O)C2CCN(S(=O)(=O)c3ccc4c(ccn4CC)c3)CC2)C1 (stereo not drawn)	nt	nt	nt	nt	nt	3
O=C(NCCS(=O)(=O)N1CCN(c2ccccc2)CC1)C1CC(=O)N(c2ccc(F)cc2)C1 (stereo not drawn)	0	-6	-1	32*	-6	-6
Cc1ccc(C)c(NC(=O)N2CCN(c3nc(C)cc(N4CCOCC4)n3)CC2)c1	nt	nt	nt	nt	nt	8
O=C(O)c1ccc(-c2ccc(/C=N/Nc3ccc([N+](=O)[O-])cc3)o2)cc1	54*	-5	-6	8	-4	-5
CN1CCN(C(c2cccs2)c2nnnn2Cc2ccc(F)cc2)CC1 (stereo not drawn)	0	0	-3	42*	8	-5
COc1ccc(F)cc1C(=O)C1CCCN(Cc2cn(C)c3ccccc23)C1 (stereo not drawn)	0	-16	-2	78*	-14	-10
Cn1nc(C(=O)Nc2ccc(OCC(N)=O)cc2)c2ccccc2c1=O	nt	nt	nt	nt	nt	7
Cc1ccc(/C(N)=N/OC(=O)c2cccs2)cc1	0	77*	?	-32	0	-5
COc1ccc(S(=O)(=O)N2CCSC2c2cc(OC)c(OC)cc2OC)cc1 (stereo not drawn)	nt	nt	nt	nt	nt	6
COc1ccc(Cn2c(-c3ccc(OC)cc3)nc3c(c(=O)c4ccccc4n3C)c2=O)cc1	0	nt	nt	14	-13	nt
CSc1cccc(NC(=S)N(CCCN2CCCC(C)C2)Cc2cccs2)c1 (stereo not drawn)	0	-39	-5	46*	-17	0
Cc1oc(-c2cccs2)nc1CC(=O)Nc1ccc(F)cc1F	nt	nt	nt	nt	nt	6
Fc1ccc2[nH]c3c(NCCN4CCOCC4)ncnc3c2c1	1	7	2	2	-3	-35*
Cn1cc(C(=O)N2CCN(S(=O)(=O)c3cccc(Br)c3)CC2)c2ccccc21	nt	nt	nt	nt	nt	-18
CC(C)CCNC(=O)c1c[nH]c2ccc(S(=O)(=O)N3CCOCC3)cc2c1=O	0	1	3	7	18	-23
SMILES	D2 ag-1	D2 PAM-1	D2 ag-2	D2 antagonist	D2 PAM-2	LDHA inh
CCCCOc1ccc(NC2=NC3(CCCCC3)N=C(N)N2)cc1	1	-2	-1	35*	18	-4
O=C(Nc1ccccc1-c1ccccc1)c1cc(F)cc(F)c1	nt	nt	nt	nt	nt	6
COC(=O)c1ccc(OCC(O)CN2CCN(C(=O)c3ccco3)CC2)cc1 (stereo not drawn)	0	22	?	11	6	-9
O=C(NCCCNCCCNC(=O)c1ccccn1)c1ccccn1	0	-25	-1	74*	4	-3
CCOC(=O)C(NC(=O)Cc1cc(OC)c(OC)c(OC)c1)C(=O)OCC	nt	nt	nt	nt	nt	3
CC12CN3CC(C)(CN(C1)C3c1ccc([N+](=O)[O-])o1)C2 (stereo not drawn)	0	1	3	32*	-8	0
O=C(CN1CCN(c2ccccc2)CC1)N1CCc2[nH]c3ccccc3c2C1	36*	-26	2	11	-18	7
CCSc1nc2c(c(=O)[nH]c(=O)n2C)n1C/C=C(/C)Cl	0	4	-1	3	48*	-3
Sc1nnc(-c2ccc(Cl)cc2)n1Cc1ccccc1	0	-16	2	39*	-1	-1
COc1ccc(S(=O)(=O)Nc2ccc(N3CCOCC3)cc2)cc1Br	0	-36	0	30*	5	0
Cc1ccc2[nH]cc(C(C(=O)O)N3CCN(C(c4ccccc4)c4ccccc4)CC3)c2c1 (stereo not drawn)	nt	nt	nt	nt	nt	0
COc1ccc(CCNC(=O)NC2CCCCC2)cc1	0	1	-1	31*	5	-6
O=[N+]([O-])c1ccc(C[n+]2ccc(Cc3ccccc3)cc2)cc1	0	10	13	3	-1	32
O=[N+]([O-])c1cccc2nc(/C=C/c3ccccc3C(F)(F)F)ccc12	nt	nt	nt	nt	nt	6
Nc1ccc(NS(=O)(=O)c2cccc(Cl)c2Cl)cc1[N+](=O)[O-]	nt	nt	nt	nt	nt	9
COc1ccc2c(c1)CCc1sc(NC(=O)c3ccco3)nc1-2	-1	4	5	-2	30*	11
CCCCN1CC(O)=C(c2nc3ccccc3[nH]2)C1=N	0	-4	-2	-1	0	-3
Cc1ccccc1C(=O)NC1CC2CCCC(C1)N2Cc1ccccc1 (stereo not drawn)	-2	0	-6	71*	-20	-11
COc1ccccc1C1SCCN1S(=O)(=O)c1ccccc1 (stereo not drawn)	nt	-7	0	nt	nt	-13
CN(CCCCOc1ccc(F)cc1)Cc1ccccc1	-1	-3	-2	33*	-25	-16
Cc1c(Cl)cccc1NC(=S)NC1CCN(Cc2ccccc2)CC1	1	-38	1	85*	-22	-6
CCCCCC(=O)Nc1ccc2oc(-c3cncc(Br)c3)nc2c1	1	-9	0	-16	11	-9
COC(=O)c1c(C)[nH]c(C(=O)C(C)OC(=O)c2c(F)cccc2F)c1C (stereo not drawn)	nt	nt	nt	nt	nt	0
COc1ccc(OC)c(NC(=O)CCn2nc(-c3ccccc3OC)c3c(C)cc(C)nc32)c1	nt	nt	nt	nt	nt	-21
O=C(OCC(=O)N1CCNC1=O)c1cc2c(F)cccc2s1	nt	nt	nt	nt	nt	3
COc1ccc(C)cc1NC(=O)Cn1nc(-c2cccs2)oc1=O	nt	nt	nt	nt	nt	-7
COC(=O)c1cc2cc(NS(=O)(=O)c3ccc(C)cc3)ccc2s1	-2	-9	-2	-9	43*	3
COc1cccc(OC)c1Oc1ccc(C(F)(F)F)cn1	0	-5	2	66*	9	4
c1ccc2c(CN3CCN(Cc4c[nH]c5ccccc45)CC3)c[nH]c2c1	nt	nt	nt	nt	nt	-1
